PubChem BioAssay AID504773 (Broad Institute, 2011)
Measured potencies and affinities stand elsewhere. Activity calls are given as the source filed them.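 Rule for the calls: active = polarization signal falls with dose and the fitted half-maximal concentration is at or below ten times the sample's top valid dose; inconclusive = flat curve at 30 to 70% inhibition, or poor fit; inactive = signal rises, flat within 30%, or potency beyond limit.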

Each molecule was assayed against Golgi-associated PDZ and coiled-coil motif-containing protein (Homo sapiens) (UniProt Q9HD26) (assay: CAL PDZ peptide-binding inhibitors, dose response, biochemical, fluorescence polarization, Cerulean-tagged CAL PDZ, cherry-picks (AID 504773)). Details: 1 h; series mostly up to 50 µM.

outcome, inactive:
CC(C)=Cc1oc2ccc([N+](=O)[O-])cc2c1N1CCOCC1
COC(=O)c1cccc([N+](=O)[O-])c1CS(=O)(=O)c1ccc(C)cc1
CCCC(=O)OCC(=O)Nc1ccccc1C#N
CC(=Nc1ccccc1O)c1sc2ccccc2c1O
CCOC(=O)/C=C/C(=O)OCC(=O)Nc1ccc([N+](=O)[O-])cc1
COc1ccc(C(=O)NC2(C(F)(F)F)C(=O)Nc3c2c(=O)[nH]c(=O)n3CCc2ccc(OC)c(OC)c2)cc1 (configuration not stated)
C/C(=C/c1ccccc1)C(=O)N1CCN(c2ccccc2)CC1
CCC1C(=O)NCCN1C(=O)CCc1nnc(CCc2ccc(OC)cc2)o1 (configuration not stated)
COc1cc(C(=O)NC(C)CCc2ccccc2)cc(OC)c1OC (configuration not stated)
C(=C/c1nccc2c1[nH]c1ccccc12)/c1ccc2c(c1)OCO2
CCc1nnc(NS(=O)(=O)c2ccc(NC(=O)CCC(=O)O)cc2)s1
Cc1ccc(/C=N/NC(=O)NN(C)c2ncc(C(F)(F)F)cc2Cl)cc1
COc1ccc(C(=O)Nc2nccs2)cc1
O=C(c1c(Cl)cccc1Cl)N1CCCCCC1
O=C(c1ccccc1)C(CCc1ccccn1)CCc1ccccn1
O=C(CNCc1ccccc1)Nc1ccc(F)cc1
O=C(NNC(=O)c1ccc(Cl)c(Cl)c1)c1cccnc1
O=C(c1cc(Br)ccc1Cl)N1CCN(c2ccccn2)CC1
Cc1ccc(CN(C(=O)c2ccco2)C(C(=O)NC2CCCC2)c2cccnc2)cc1 (configuration not stated)
CC(C)OC(=O)C1CC(C)(O)C(=O)C(C(=O)OC(C)C)C1c1ccc([N+](=O)[O-])cc1 (configuration not stated)
Cc1ccc(NC(=O)N2CCCC2C(=O)NCC2CCCO2)cc1 (configuration not stated)
CCCCC(CCC(=O)Nc1nccs1)C(=O)O (configuration not stated)
Cc1cccc(-n2nc(C)c3c2NC2=C(C(=O)CCC2)C3c2ccccn2)c1 (configuration not stated)
Cc1cc(NC(=O)Cc2ccc(Br)cc2)no1
COc1ccc(CC(=O)N2CCC(CCC(=O)Nc3ccccc3)CC2)cc1
CC(C)n1cc(C(=O)N2CCCC(N3CCN(c4ccc(F)cc4)CC3)C2)cn1 (configuration not stated)
O=C(NCc1ccccc1Cl)C1CC(=O)N(Cc2ccccc2)C1 (configuration not stated)
CCOC(=O)C1(CCOc2ccccc2)CCN(CC(O)CO)CC1 (configuration not stated)
O=C(O)CC1(CC(=O)Nc2ccc(Br)cc2)CCCCC1
CNC(=O)c1nnn(Cc2ccccc2)c1NC(C)=O
OCC1(CCOc2ccccc2)CCN(CCCn2cccn2)CC1
COc1ccc(OC)c(NC(=O)c2ccc(OC3CSC3)cc2)c1
CCOC(=O)c1ccc(NC(=S)N2CCCC(C(=O)N3CCCC3)C2)cc1 (configuration not stated)
N=c1c(S(=O)(=O)c2ccc(Cl)cc2)cc2c(=O)n3ccccc3nc2n1C1CCCCC1
Cc1ccc(NC(=O)CN(C)CC(=O)Nc2cccc(F)c2)cc1S(=O)(=O)N1CCCCCC1
O=C1c2ccccc2C(O)N1c1ccccc1 (configuration not stated)
O=C(CN1C(=O)NC2(CCCC2)C1=O)Nc1ccc(F)c(F)c1F
